Experimental data as given in PubChem BioAssay.

Target: Left-right determination factor 2 (Homo sapiens) (UniProt O00292)
Test: small molecules binding LEFTY2 protein – biochemical, small-molecule microarray, 635 nm fluorescence scan, primary screen (AID 1110)
Settings: higher = more signal

Left-right determination factor 2 (Homo sapiens), sequence (O00292 whole entry, looked up): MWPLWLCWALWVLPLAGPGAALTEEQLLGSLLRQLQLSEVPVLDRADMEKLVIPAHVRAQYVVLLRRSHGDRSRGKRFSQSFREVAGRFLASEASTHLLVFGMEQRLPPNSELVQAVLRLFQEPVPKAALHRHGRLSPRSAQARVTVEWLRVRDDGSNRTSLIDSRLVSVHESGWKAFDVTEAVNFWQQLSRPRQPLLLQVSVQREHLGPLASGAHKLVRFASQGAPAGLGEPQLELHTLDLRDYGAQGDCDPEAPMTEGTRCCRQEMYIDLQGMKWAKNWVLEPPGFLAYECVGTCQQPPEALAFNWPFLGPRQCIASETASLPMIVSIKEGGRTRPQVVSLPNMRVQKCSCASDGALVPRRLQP

SMILES	composite z-score
C=C1C(=O)C=C2CN(C(=O)c3ccccc3)[C@@](Cc3ccc(OC)cc3)(C(=O)OC)[C@@H]12	-0.135
O=C(NC1CC1)[C@@H]1c2ccccc2C(=O)N(Cc2cc(C(F)(F)F)cc(C(F)(F)F)c2)[C@H]1c1ccc(CO)cc1	-0.876
COC(=O)c1cccc([C@H]2OC(=CC(=O)OC(C)C)C[C@@H](c3cccc(C(=O)OC)c3)O2)c1	0.599
COc1cc(C(O)C2C=CC3C(=O)N(c4ccccc4)C(=O)C3N2Nc2ccccc2F)cc(OC)c1OC (configuration not stated)	0.2
COCCOC(=O)N1C(=O)[C@@]2(c3cc(C#CCC(C(=O)OC)C(=O)OC)ccc31)[C@H](c1ccc(O)cc1)N1[C@H](c3ccccc3)[C@H](c3ccccc3)OC(=O)[C@H]1[C@@H]2C(=O)Nc1nc2ccccc2s1	0.616
COc1ccc([Si](C)(C)[C@@H]2[C@@H](CC(=O)N(CCO)Cc3ccccc3)O[C@]3(C(=O)N(Cc4ccc(N5C(=O)c6cccc7cccc5c67)cc4)c4ccccc43)[C@H]2C)cc1	0.495
C[C@@H]1ON(c2ccc(I)cc2)[C@H](c2cccc(NC(=O)OCC3c4ccccc4-c4ccccc43)c2)[C@H]1C(=O)N1C(=O)OC[C@H]1Cc1ccccc1	0.678
COCCOC(=O)N1C(=O)[C@@]2(c3cc(C#CCC(C(=O)OC)C(=O)OC)ccc31)[C@H](C(=O)Nc1nc3ccccc3s1)[C@H]1C(=O)O[C@H](c3ccccc3)[C@H](c3ccccc3)N1[C@@H]2c1ccc(O)cc1	1.31
COc1ccc(C(O)C2C=CC3C(=O)N(c4ccccc4)C(=O)C3N2Nc2ccc([N+](=O)[O-])cc2)c2ccccc12 (configuration not stated)	-0.0163
COc1ccc(C(=O)Nc2ccc3c(c2)[C@@]2(O[C@H](CCO)[C@@H]([Si](C)(C)c4ccc(OC)cc4)[C@@H]2C)C(=O)N3Cc2ccccc2)cc1	0.219
[N-]=[N+]=Nc1ccccc1[C@@H]1OC(c2ccc(OCCCO)cc2)=N[C@]1(CCS(=O)(=O)c1ccccc1)C(=O)NCC(O)CO (some centres not stated)	-0.741
COC(=O)[C@@]1(Cc2ccccc2)[C@H]2c3cc(C(=O)N(C)C)n(Cc4ccc(S(C)(=O)=O)cc4)c3C[C@H]2CN1C(=O)c1ccccc1	-0.115

Target: Calmodulin-1 (Homo sapiens) (UniProt P0DP23)
Test: small molecules binding calmodulin-1 with EGTA – biochemical, small-molecule microarray, Cy5-labelled CALM1, profiling panel (AID 1111);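 further: labelled calmodulin applied in Tris saline Tween buffer holding calcium plus EGTA and DTT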
Settings: Cy5-CALM1 binding fluorescence, higher = more signal

SMILES	composite z-score
O=C1O[C@H](Cc2ccccc2)[C@@H]2[C@H]3C=CCCC=C3CN2[C@H]1Cc1ccc(O)cc1	-0.342
CN1C(=O)[C@@H]2[C@@H](CC(COc3ccccc3)=C3[C@@H](CCc4ccccc4)OB(O)C[C@@H]32)C1=O	0.0212
CCOC(=O)C[C@H]1[C@H](OC(=O)Cc2ccc3c(c2)OCO3)[C@@H](NC(=O)Cc2ccc(OC)cc2)c2cc(OCCCO)ccc2N1C(=O)Cc1ccc(OC)cc1	0.824
CN(C)CCCNC(=O)[C@@]1(Cc2ccccc2I)c2ccccc2C(=O)N(C2CCCCC2)[C@H]1c1ccc(CO)cc1	1.71
CCCCC(=C=CC[C@H](O)c1ccc(CO)o1)CCO	0.155
COC(=O)[C@@]1(Cc2ccc(F)cc2)[C@H]2c3cc(C(=O)N(C)C)n(C)c3C[C@H]2CN1C(=O)c1ccccc1	1.1
CC1CC/C=C\[C@H]2OC34C=CCN(c5ccc(Cl)cc5)C(=O)[C@H]3N(CCCCCCO)C(=O)[C@]4(C)C2C(=O)O1 (some centres not stated)	-0.249
O=C1C[C@]2(c3ccc([N+](=O)[O-])cc3)C(=O)N(C3CC3)c3cc(CO)ccc3[C@H]2N1C1CCCCC1	-0.301
CCCC[C@H]1C[C@@H]1[C@@H]1N(C(C)=O)[C@H](c2cccc(OC)c2)CC12CC2	1.03
Cc1ccc(S[C@]2(C(=O)NCC(F)(F)F)CC(=O)N(Cc3ccccc3C(F)(F)F)[C@@H]2c2ccc(CO)cc2)cc1	-0.39
Cc1ccc(S[C@]2(C(=O)NCCCN(C)C)CC(=O)N(C3Cc4ccccc4C3)[C@@H]2c2ccc(CO)cc2I)cc1	0.0811
N#Cc1ccc(C(O)C2C=CC3C(=O)NC(=O)C3N2Nc2ccc(Cl)cc2Cl)cc1 (configuration not stated)	1.69
O=C1O[C@@H](c2ccccc2)[C@@H](c2ccccc2)N2[C@@H](c3ccccc3OCCO)[C@]3(C(=O)Nc4ccc(C#CCCO)cc43)[C@@H](C(=O)NC[C@H](O)c3ccccc3)[C@H]12	2.34
COc1ccc([Si](C)(C)[C@@H]2[C@@H](CC(=O)N3Cc4ccccc4C[C@H]3CO)O[C@]3(C(=O)N(Cc4ccc(N5CCOC5=O)cc4)c4ccccc43)[C@H]2C)cc1	-0.422
COc1ccccc1CN1C(=O)c2ccccc2[C@](Cc2ccccc2I)(C(=O)NCC(C)C)[C@@H]1c1ccc(CO)cc1	-0.313
CC(C)(C)OC(=O)CC[C@@]1(C(=O)NCCN2CCOCC2)N=C(c2ccc(OCCCO)cc2)O[C@@H]1c1ccccc1CN=[N+]=[N-]	1.98
CC(C)=CCCC(C)=CC(O)C1C=CC2C(=O)NC(=O)C2N1Nc1ccccn1 (configuration not stated)	-0.188
CC(C)N1C(=O)c2ccccc2[C@](C)(C(=O)NCC(F)(F)F)[C@@H]1c1ccc(CO)cc1	-0.625

SMILES	composite z-score
Cc1ccc(S[C@]2(C(=O)NCc3ccccc3)CC(=O)N(Cc3ccccc3C(F)(F)F)[C@@H]2c2ccc(CO)cc2)cc1	-0.488
Cc1ccccc1C(O)C1C=CC2C(=O)N(c3ccccc3)C(=O)C2N1Nc1ccccc1 (configuration not stated)	2.12
O=C1OCCC=C[C@H]2OC34C=CCN(c5ccc6ccccc6c5)C(=O)[C@H]3N(CCO)C(=O)[C@@H]4C12 (some centres not stated)	-0.237
COCCCNC(=O)[C@@H]1c2ccccc2C(=O)N(Cc2ccc(OC(F)(F)F)cc2)[C@H]1c1ccc(CO)cc1	0.0389
CCC(CC)C(O)C1C=CC2C(=O)N(c3ccccc3)C(=O)C2N1Nc1ccccc1F (configuration not stated)	0.189
C=C1C(=O)C=C2CN(C(=O)c3ccccc3)[C@@](Cc3ccc(OC)cc3)(C(=O)OC)[C@@H]12	2.16
O=C(NC1CC1)[C@@H]1c2ccccc2C(=O)N(Cc2cc(C(F)(F)F)cc(C(F)(F)F)c2)[C@H]1c1ccc(CO)cc1	0.146
COC(=O)c1cccc([C@H]2OC(=CC(=O)OC(C)C)C[C@@H](c3cccc(C(=O)OC)c3)O2)c1	1.36
COc1cc(C(O)C2C=CC3C(=O)N(c4ccccc4)C(=O)C3N2Nc2ccccc2F)cc(OC)c1OC (configuration not stated)	1.05
COCCOC(=O)N1C(=O)[C@@]2(c3cc(C#CCC(C(=O)OC)C(=O)OC)ccc31)[C@H](c1ccc(O)cc1)N1[C@H](c3ccccc3)[C@H](c3ccccc3)OC(=O)[C@H]1[C@@H]2C(=O)Nc1nc2ccccc2s1	1.38
COc1ccc([Si](C)(C)[C@@H]2[C@@H](CC(=O)N(CCO)Cc3ccccc3)O[C@]3(C(=O)N(Cc4ccc(N5C(=O)c6cccc7cccc5c67)cc4)c4ccccc43)[C@H]2C)cc1	0.553
C[C@@H]1ON(c2ccc(I)cc2)[C@H](c2cccc(NC(=O)OCC3c4ccccc4-c4ccccc43)c2)[C@H]1C(=O)N1C(=O)OC[C@H]1Cc1ccccc1	0.224
COCCOC(=O)N1C(=O)[C@@]2(c3cc(C#CCC(C(=O)OC)C(=O)OC)ccc31)[C@H](C(=O)Nc1nc3ccccc3s1)[C@H]1C(=O)O[C@H](c3ccccc3)[C@H](c3ccccc3)N1[C@@H]2c1ccc(O)cc1	0.975
COc1ccc(C(O)C2C=CC3C(=O)N(c4ccccc4)C(=O)C3N2Nc2ccc([N+](=O)[O-])cc2)c2ccccc12 (configuration not stated)	1.86
COc1ccc(C(=O)Nc2ccc3c(c2)[C@@]2(O[C@H](CCO)[C@@H]([Si](C)(C)c4ccc(OC)cc4)[C@@H]2C)C(=O)N3Cc2ccccc2)cc1	0.397
[N-]=[N+]=Nc1ccccc1[C@@H]1OC(c2ccc(OCCCO)cc2)=N[C@]1(CCS(=O)(=O)c1ccccc1)C(=O)NCC(O)CO (some centres not stated)	0.867
COC(=O)[C@@]1(Cc2ccccc2)[C@H]2c3cc(C(=O)N(C)C)n(Cc4ccc(S(C)(=O)=O)cc4)c3C[C@H]2CN1C(=O)c1ccccc1	1.69
